FMDV inh: blocks foot and mouth disease virus. FMDV antiviral cell-based qHTS. Potency, µM (highest dose often 57.9 µM), without a hit: top-dose activity change, negative = inhibition, most hits filed as inhibitors. hit rate 1.2% among 410,000; calls by dose curve; tested in HEK293T cells; note: read-out not given here; potency is the fitted concentration of half-maximal effect; nearly all actives have a fitted effect of over 45% in size
HCMV antiviral: blocks human cytomegalovirus replication | HFF cells, HCMV-luciferase reporter, 72 h; active compounds read low | activity change, negative = inhibition, % at 57.5 µM | hit rate 4.5% among 410,000; in the data active = activity change below about -60%; inconclusive = no clear call, values can overlap the other calls; inactive = above about -39%
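After 16 h attachment at 37C, HFF cells received test compound and HCMV-luciferase (1 PFU/cell); reporter luminescence read 72 h later, data normalized against buffer-only and known inhibitor Salinomycin.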
Vaccinia mCherry: inhibitors of vaccinia virus infection (mCherry reporter signal) | Vaccinia virus mCherry reporter infection, fluorescence | Potency, µM (doses to about 36.5 µM), for the others: top-dose activity change, negative = inhibition, usual class: inhibitors | hit rate 0.63% among 310,000; calls by dose curve; tested in A549 cells; note: potency is the fitted concentration of half-maximal effect; nearly all actives have a fitted effect of over 35% in size
MARV entry inh: Marburg virus entry inhibition; Marburg virus pseudotyped entry inhibition, cell reporter; Potency, µM (top dose mostly 37.8 µM), inactives show at the highest dose activity change, negative = inhibition, most hits filed as inhibitors; hit rate 1.8% among 300,000; AID 540276; calls by dose curve; tested in HEK293 cells; note: potency is the fitted concentration of half-maximal effect
LASV entry inh: Lassa virus entry inhibition. Lassa virus pseudotype entry inhibition, cell reporter. Potency, µM (doses to about 37.9 µM), inactives show top-dose activity change, negative = inhibition, actives largely listed as inhibitors. hit rate 1.2% among 300,000. AID 540256; calls by dose curve; tested in HEK293 cells; note: potency is the fitted concentration of half-maximal effect; nearly all actives have a fitted effect of over 50% in size
VACV Venus inh: vaccinia inhibition (Venus reporter); Potency, µM (titrated, usually from 36.5 µM), without a hit: top-dose activity change, negative = inhibition, hits mostly inhibitors; Vaccinia virus Venus reporter expression, fluorescence; hit rate 0.46% among 330,000; calls by dose curve; tested in A549 cells; note: potency is the fitted concentration of half-maximal effect; nearly all actives have a fitted effect of over 30% in size
An asterisk follows results filed as active; i = inactive; ? = inconclusive; nt = no result given; [ ] = dose if it differs, or a comment. Only some compounds are listed: those with a hit (about 6.5% of all), similar ones and a draw of the others. % is set by controls: 0 for no effect and ±100 for the full control effect.

SMILES	FMDV inh	HCMV antiviral	Vaccinia mCherry	MARV entry inh	LASV entry inh	VACV Venus inh
Cc1c(C)n(Cc2ccccc2)c2ncnc(NN)c12	?	-73*	nt	nt	nt	nt
O=C(c1ccco1)N1CCN(c2nc(C3CC3)nc3c2nnn3Cc2ccccc2Cl)CC1	35µM*	-36	?	?	?	?
O=C1CCC[C@H]2[C@@H](Cc3ccccc3)[C@@H](NS(=O)(=O)c3ccc(F)cc3)CC[C@]23CCCN13	nt	-28	nt	nt	nt	nt
C=CC1(O)C(OC)=CC2C(=O)C1C(c1ccccc1)C2C (stereo not given)	nt	nt	nt	14%[14.2 µM]	?	nt
COc1ccccc1C1c2c(-c3ccc(Cl)cc3)n[nH]c2C(=O)N1c1ccc(C)cc1 (stereo not given)	?	-105*	-12%	?	?	-5%
COc1ccc(C(=O)Nc2nc(-c3nnn(-c4ccc(F)cc4F)c3C)ns2)cc1	?	-104*	?	nt	?	?
CCc1cccc(CC)c1N1C(=O)COCC1=O	0%	-62*	-6%	nt	nt	-5%
Cc1ccc(S(=O)(=O)N2CCOCC2)cc1NC(=O)COc1ccc(C(=O)c2ccccc2)cc1	20µM*	21	nt	nt	nt	nt
CCc1nnc(N2CCN(c3ncnc4c3oc3ccccc34)CC2)s1	22µM*	?	-12%	0%	4%	-6%
COc1ccc(OC)c(C(=O)Nc2c(O)ccc3ccccc23)c1	19%	31	13µM*	6%	?	?
Cc1ccc(S(=O)(=O)N(C)c2c(C)ccc(S(=O)(=O)N3CCN(C=O)CC3)c2C)cc1	-4%	-90*	-5%	-21%	3%	-16%
Cc1ccc(N=C2NC(=O)/C(=C\c3ccsc3)S2)c(C)c1	4%	-72*	-19%	-23%	?	-28%
COCCn1c(SCc2ccc(C(=O)OC)o2)nc2ccccc2c1=O	nt	25	-9%	-9%	-12%	0%
O=C(Nc1nc(-c2cccs2)cs1)c1ccc(S(=O)(=O)N2CCCCC2)cc1	16µM*	-67*	?	-3%	nt	?
Cc1ccc(C)c2[nH]c(=O)c(CN(CC3CCCO3)C(=S)NCc3ccco3)cc12 (stereo not given)	7%	0	-4%	?	-24%[46.1 µM]	-21%
CC(=O)c1cccc(-c2csc3ncnc(Sc4nnnn4C)c23)c1	35µM*	?	nt	nt	nt	nt
CC1CCc2cc(F)ccc2N1C(=O)CCl (stereo not given)	14µM*	nt	-21%	?	-3%	-2%
Cc1cccc(C(=O)O/N=C(\N)c2ccccn2)c1	-55%	-16	i	?	?	-1%
CCCc1cc(C(=O)N2CCCC(C(=O)c3cccc4ccccc34)C2)n(C)n1 (stereo not given)	-14%	0	nt	nt	nt	nt
Cc1ccc(/C=C2/C(=O)NC(=O)N(Cc3ccc(F)cc3)C2=O)o1	nt	28	nt	nt	nt	nt
O=[N+]([O-])c1ccc(O)c(/C=N/NC(=S)Nc2ccc(Cl)cc2Cl)c1	-13%	0	?	?	?	-13%
CN1CCN(CCCNC(=O)c2ccc(/C=C3\Sc4ccccc4N(Cc4ccccc4F)C3=O)cc2)CC1	2%	-63*	nt	nt	nt	nt
COc1cccc(CN(C)CC(=O)Nc2ccccc2C(C)C)c1	?	-65*	-1%	?	-14%	-2%
COc1ccc2c(c1)nc(N)n2Cc1ccccc1	0%	-31	-6%	?	-11%	-16%
O=C1NC(=S)NC1Cc1ccc(O)cc1 (stereo not given)	15%	-22	i	-12%[46.1 µM]	5%[46.1 µM]	-3%
SMILES	FMDV inh	HCMV antiviral	Vaccinia mCherry	MARV entry inh	LASV entry inh	VACV Venus inh
Clc1ccc2c(c1)-c1[nH]ncc1CS2	-14%	-61*	i	2%[46.1 µM]	16%[46.1 µM]	-26%
Cc1ccc2nc(NC(=O)C3CCN(S(=O)(=O)c4cc([N+](=O)[O-])ccc4Cl)CC3)sc2c1	?	-10	?	8.2µM*	?	?
Cc1c(Br)c(C(=O)NNC(=O)c2ccc(C(C)(C)C)cc2)nn1C	28%	-61*	nt	nt	nt	nt
O=C(c1ccccc1C(F)(F)F)N1CC2ON=C(c3c(F)cccc3Cl)C2C1 (stereo not given)	nt	-1	nt	nt	nt	nt
O=C(Nc1cccc2ccccc12)c1ccc([N+](=O)[O-])s1	-16%	-98*	?	-26%	?	?
CN(C)c1ccc([C@H]2[C@@H]3C(=O)N(c4ccc(C(=O)O)cc4)C(=O)[C@H]3ON2c2ccccc2)cc1	nt	nt	nt	-1%[46.1 µM]	nt	nt

Screening data deposited in PubChem by National Center for Advancing Translational Sciences (NCATS).
